High-throughput results (PubChem)
HT1080-NT tox: kills 2HG-producing HT-1080-NT fibrosarcoma cells; Potency, µM (top dose mostly 46.1 µM), for the others: at the top dose activity, negative = less viability, usual class: cytotoxic; HT-1080-NT fibrosarcoma viability, CellTiter-Glo ATP luminescence, 48 h; hit rate 1.6% among 360,000;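 further: NT is the 2HG producing partner of a matched IDH1 knockdown line; potency means the concentration at half of the fitted maximal effect; 0% = DMSO-treated cells and -100% = media-only wells without cells; nearly all actives have a fitted effect of over 55% in size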
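Viability of the 2HG-overproducing fibrosarcoma line after 48 hours of compound exposure at 37 degrees C was determined by luminescence with CellTiter-Glo, and concentration-effect curves were then fitted and categorized.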
DT40 TDP1 no CPT: qHTS for Inhibitors of human tyrosyl-DNA phosphodiesterase 1 (TDP1): qHTS in cells in absence of CPT. Potency, µM (series often up to 46.2 µM), for the others: at the highest dose activity change, negative = growth inhibition, most hits filed as inhibitors. DT40 Tdp1-/- hTDP1 cells, no CPT, ATP luminescence, 48 h. hit rate 15% among 420,000; further: potency means the concentration at half of the fitted maximal effect; nearly all actives have a fitted effect of over 55% in size
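Stably hTDP1-transfected Tdp1-null chicken DT40 cells were treated with library compounds minus camptothecin and grown for at least 48 hr at 37 °C, after which cellular ATP was quantified by luminescence.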
HT1080 IDH1KD tx: kills HT-1080 cells with IDH1 knockdown; HT-1080 IDH1 knockdown viability, ATP luminescence, 48 h; Potency, µM (titrated, usually from 46.1 µM), inactives show top-dose activity, negative = toxicity, usual class: cytotoxic; hit rate 2% among 360,000;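 further: potency means the concentration at half of the fitted maximal effect; 0% = DMSO wells and -100% = cell-free medium wells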
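Viability of IDH1-knockdown HT-1080 fibrosarcoma cells was assessed by CellTiter-Glo after 48 h at 37 °C with titrated compound; concentration-effect curves were classified by fit quality and response size.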
TDP1 cell CPT: DT40-hTDP1 cell growth loss with CPT | chicken DT40 Tdp1-/-;hTDP1 cells + 20 nM CPT, ATP luminescence, 48 h | Potency, µM (series often up to 46.2 µM), inactives show at the top dose activity change, negative = growth inhibition, most hits filed as inhibitors | hit rate 12% among 420,000 | AID 686979; further: potency means the concentration at half of the fitted maximal effect; nearly all actives have a fitted effect of over 55% in size
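Chicken DT40 Tdp1-/- cells stably complemented with human TDP1 were seeded at 400 cells/well in medium containing 20 nM camptothecin, exposed to pin-transferred compounds, and grown at 37 °C for at least 48 hr. Viability was read as ATP luminescence.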
IL1B secr inh: inhibitors of inflammasome signaling (IL-1 beta secretion); THP-1 LPS/ATP IL-1B secretion, AlphaLISA, 16 h; active compounds read low; activity change, % at 57.5 µM; hit rate 4.7% among 360,000; in the data active means activity change below about -50%; inconclusive means mostly about -30% to -49%
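THP-1 cells pretreated 1 hr with compounds (up to 57.5 uM final), then stimulated with LPS (250 ng/mL final) plus ATP (1.25 mM final); secreted IL-1B measured by AlphaLISA after 16 hr, decreased signal indicating inhibition.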
Numbers without * were called inactive; ? = inconclusive; . = no result shown; [ ] = remark or other dose. A selection: hits, their analogues and other compounds. The true share with any hit is near 19%. Unless noted, the call rests on the fitted dose curve; in most records, active means well fitted curve in the direction sought with a large enough effect; inconclusive means small, poorly fitted or top-dose-only effect, or another doubt; inactive means no such curve, though single readings can be large; an effect the other way counts as inactive or inconclusive. Unless noted, on the % scale 0 is the no-effect control and ±100 the full control effect.

SMILES | HT1080-NT tox | DT40 TDP1 no CPT | HT1080 IDH1KD tx | TDP1 cell CPT | IL1B secr inh
CCN(CC)c1ccc(/C=N\NC(=O)c2cccc3cc[nH]c23)cc1 | ? | 2.91µM* | 5.17µM* | 5.17µM* | 15.4
O=C(Nc1nnc(C(F)(F)F)s1)C1COc2ccccc2O1 (centres undefined) | ? | ? | 23.1µM* | ? | ?
Nc1ncc(S(=O)(=O)NCc2ccc(Cl)cc2)cn1 | . | -23.7% | . | -12.8% | .
CCN(CC)/C(N)=N/c1nc(C)cc(C)n1 | 2.9% | 2.4% | -0.9% | 5.9% | 38.3
O=C(Nc1ccc(O)c2c(=O)cc(-c3ccccc3Cl)oc12)c1ccc(F)cc1 | 8.6% | -25.8% | 8.9% | -15.4% | 4.2
COc1ccccc1-c1c(C)nn2c(-c3ccccc3)cc(-c3ccccc3)nc12 | . | -26.5% | . | -5.4% | .
Cc1ccc2[nH]c(=O)c(CN(CCc3ccccc3)C(c3nnnn3Cc3ccco3)C(C)C)cc2c1 (centres undefined) | ? | 23.1µM* | 16.4µM* | 29.1µM* | -90.8*
Oc1cc(O)c(/C=C/c2ccnc3ccccc23)c(O)c1 | . | -18.1% | . | 10.5% | .
COC(=O)c1ccc(OCC2c3cc(OC)c(OC)cc3CCN2C(=O)Cc2ccc(OC)c(OC)c2)cc1 (centres undefined) | . | ? | . | 23.1µM* | .
Cc1ccc(Cc2c(-c3cccc(Br)c3)nc3c(C)cc(Br)cn23)cc1 | -3.8% | ? | 2.7% | -23.3% | 8.2
COc1ccc2[nH]c(=O)c(CN(Cc3nnnn3Cc3ccccc3)CC3CCCO3)cc2c1 (centres undefined) | -19.8% | ? | 3.6%[9.24 µM] | 11.6µM* | ?
CC1=C(C(=O)N(C(C)C)C(C)C)CC(CC(=O)NCc2cccc3ccccc23)C(=O)N1Cc1ccc(F)cc1 (centres undefined) | ? | ? | ? | ? | -67.7*
CC(Sc1nc(-c2ccccc2)c(-c2ccccc2)[nH]1)C(=O)NCC1CCCO1 (centres undefined) | -9.7% | 23.1µM* | -2.5% | ? | 6.3
COc1cccc(CNC(=O)CCC2CCCN(C(=O)c3ccc(OC)c(F)c3)C2)c1 (centres undefined) | 1.6% | -17.8% | -0.1% | -6.2% | 40.4
COc1cc(OC)cc(C(C(=O)NCc2ccccc2)N(Cc2ccco2)C(=O)c2ccno2)c1 (centres undefined) | -1.8% | 23.1µM* | -5.3% | ? | -1.7
CN(Cc1nc2ccccc2c(=O)[nH]1)C(=O)c1cc(C2CC2)nn1-c1ccccc1 | -12.6% | ? | -1.2% | 13µM* | 22.0
O=C(NNC(=O)C1CC=CCC1)c1ccccc1Cl (centres undefined) | -0.2% | 0.6% | 16.7% | 10.5% | 2.0
COc1ccc(Cl)cc1C=CC=NNS(=O)(=O)c1ccc(C)cc1 | 8.8% | 16.4µM* | 7.4% | 18.4µM* | -4.3
CCCc1ccc(OC(=O)c2ccc(O)cc2Cl)cc1 | ? | ? | ? | ? | -84.3*
Cc1cccc(-c2noc(-c3ccc(NCc4ccccc4)c([N+](=O)[O-])c3)n2)c1 | . | -5.3% | . | -17.7% | .
COC(=O)c1csc(S(=O)(=O)N2CCOCC2)c1OC | 15.8% | 16.5% | 15.3% | 6.1% | 2.7
CCOC(=O)C1=C(COC(=O)c2ccc([N+](=O)[O-])o2)NC(=O)NC1C (centres undefined) | -0.7%[9.24 µM] | -3.9% | -0.2% | ? | -6.2
COc1ccc(OCC2c3cc(OC)c(OC)cc3CCN2C(=O)C(C)C)cc1 (centres undefined) | -2.7% | 23.1µM* | -16.6% | ? | 20.2
O=C(NCc1ccccc1F)c1sc2ncccc2c1-n1cccc1 | . | ? | . | 23.1µM* | .
CC(C)CSc1ncc(-c2cccc(C(F)(F)F)c2)cn1 | 14.6% | ? | 23.1% | 4.2% | 9.4
COc1ccc(-c2noc(N3CCC(C(=O)N4CCN(c5ccccc5OC)CC4)CC3)n2)cc1 | . | 8.2µM* | . | 10.3µM* | .
Cc1ccc(-c2cc(O)cc3sc(=O)oc23)cc1C | ? | 20.6µM* | -2.1% | ? | -1.4
COCCCNc1nc2nonc2nc1N1CCN(Cc2cccc(C)c2)CC1 | -4.6% | ? | -1.4% | ? | 8.2
CCc1cc(Cn2nc(-c3ccccc3)cc2C(=O)NCc2cccc(Br)c2)on1 | -4.7% | 16.4µM* | -12.0% | ? | -52.5*
O=C(Nc1cccc(Cl)c1)OCCOCCOC(=O)Nc1cccc(Cl)c1 | ? | 16.4µM* | ? | ? | -4.5
